# Test results as given in PubChem BioAssay AID2716 (Broad Institute, 2010).
# The campaign covered roughly 320,000 compounds. About 3,300 (1%) were called active.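 Rule for the calls: active = every valid replicate shows activation above 250% relative to neutral control wells; inactive = the rest, any valid replicate at or below 250%.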 The sample as a whole holds a higher share of actives than the screen did.
# Experiment: restored growth of temperature-sensitive Mot1-301 yeast – S. cerevisiae, ATP luminescence, 38.5C, SUMOylation pathway inhibitor project, primary screen (AID 2716);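 note: OY570 slx delta 5 strain wells were the positive control but not used for scaling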
# Settings: S. cerevisiae Mot1-301 growth rescue, at 18.8 µM, active compounds read high, percent above DMSO median, 100 means doubled
row,SMILES,growth rescue
1,COc1ccccc1OC(C)C(=O)Nc1ccc(S(=O)(=O)Nc2nccs2)cc1 (centres undefined),7.27% (inactive)
2,CCCCNC(=O)CSc1nc2n[nH]c(C)c2c(=N)n1-c1cccc(Cl)c1C,-7.38% (inactive)
3,Cc1ccc(S(=O)(=O)N(C)C)cc1NC(=O)COC(=O)C1COc2ccccc2O1 (centres undefined),-1.18% (inactive)
4,COC(=O)c1cc(NC(=O)CC2C(=O)NCCN2C(=O)c2ccc(F)cc2)cc(C(=O)OC)c1 (centres undefined),8.77% (inactive)
5,CCN(C(=O)COC(=O)Cc1c(F)cccc1Cl)c1c(N)n(Cc2ccccc2)c(=O)[nH]c1=O,-1.24% (inactive)
6,CC(C)C(NC(=O)c1ccc(Cl)cc1)C(=O)O (centres undefined),5.56% (inactive)
7,Cc1cc(NC(=O)CSc2ncc(C(F)(F)F)cc2Cl)no1,6.57% (inactive)
8,Cc1nc(SCC(=O)NC2CCCC2)[nH]c(=O)c1C,4.8% (inactive)
9,O=C(OCC(=O)N1CCc2ccccc21)C1CCCN1S(=O)(=O)c1ccc(Cl)cc1 (centres undefined),4.88% (inactive)
10,O=C(CSCc1cccs1)N1CCCC1,-5.87% (inactive)
11,Cc1cc(=O)oc2c1c(C)nn2-c1ccc(Cl)cc1,-9.75% (inactive)
12,N#CCCN1CCN(S(=O)(=O)c2ccc(S(=O)(=O)NC3CCCCC3)cc2)CC1,111% (inactive)
13,CCCCCc1c(C)nc(N2CCN(Cc3ccc4c(c3)OCO4)CC2)[nH]c1=O,-20.3% (inactive)
14,CN(c1ccccc1)S(=O)(=O)c1ccc(C(=O)N2CCN(c3ccccc3Cl)CC2)cc1,19.5% (inactive)
15,Cc1cccc(C(=O)N[C@H](C(=O)NCc2cccs2)C(C)C)c1,14.3% (inactive)
16,O=S1(=O)CC/C(=N\Nc2ccc(F)cc2)c2ccsc21,423% (active)
17,CCOc1ccc(C(=O)Nc2cccc(SC)c2)cc1,-2.04% (inactive)
18,C/C(CC(C)C)=N\Oc1nc(C)cc(C)n1,-10.5% (inactive)
19,CNS(=O)(=O)c1cnccc1N1CCN(c2cccc(C)c2)CC1,-3.12% (inactive)
20,O=C(COc1ccccc1[N+](=O)[O-])N/N=C/c1ccc[nH]1,-23.4% (inactive)
21,CCC(C(=O)NC1CCCCC1)N(C(=O)c1snc(C(N)=O)c1N)c1ccc(OC)cc1OC (centres undefined),-10.5% (inactive)
22,COc1ccccc1Nc1nnc(SC(C)C(=O)NC2CC2)s1 (centres undefined),-11.6% (inactive)
23,O=C1CCCN2N=C(SCC(=O)Nc3ccc(Br)cc3)SC2=N1,-5.37% (inactive)

row,SMILES,growth rescue
1,Cc1cc(C(=O)N/N=C\C(Br)=C\c2ccccc2)c(C)o1,558% (active)
2,CC(C)(C)c1nnc(N/N=C/c2ccc(O)cc2)n(N)c1=O,-10.1% (inactive)
3,O=C(Nc1cccc(F)c1)NC1CCCCCCC1,2.77% (inactive)
4,C=Cn1c(C(=O)O)ccc1-c1ccc(OC)cc1,6.91% (inactive)
5,COc1cc(NC(=O)C2=CC(c3ccc(C)cc3)=NS(=O)(=O)N2C)cc(OC)c1OC,18.9% (inactive)
6,CSc1nc2ccc(NC(=O)c3c(F)cccc3F)cc2s1,423% (active)
7,Cc1cccc(N(C(=O)c2ccc(CN3CCOCC3)o2)C(C(=O)NC2CCCCC2)c2ccc(F)cc2)c1 (centres undefined),647% (active)
8,O=C(COC(=O)c1ccc(N2CCCC2=O)cc1)c1ccc(OC(F)F)cc1,-26.3% (inactive)
9,CCOc1cc(/C=N/O)cc(Br)c1OC,341% (active)
10,CCCCc1cc(=O)oc2cc(C)cc(OCc3nn[nH]n3)c12,64.1% (inactive)
11,COc1ccc(C(=O)N/N=C2\CCS(=O)(=O)c3ccc(F)cc32)cc1OC,-16.6% (inactive)
12,O=C(CCc1ccccc1)NNC(=O)c1ccc(Br)cc1,631% (active)
13,Cc1cc(Nc2ccc(N3CCOCC3)cc2)c2cccc(C)c2n1,-0.464% (inactive)
14,CCNc1nc(N)nc(Oc2ccc(OCC)nn2)n1,5.12% (inactive)
15,CCOC(=O)C1(Cc2cccc(OC)c2)CCN(C(C)COC)CC1 (centres undefined),9.8% (inactive)
16,CC(C)n1c(NCc2c[nH]c3ccccc23)nc2ccccc21,5.8% (inactive)
17,O=c1c2cc([N+](=O)[O-])ccc2nc2n1CCC2,12% (inactive)
18,COc1cccc(OC)c1C(=O)Nc1ccc2c(c1)n(C)c(=O)n2C,676% (active)
19,COCCCNC(=O)C1CCC(CNS(=O)(=O)c2ccc(OC)cc2)CC1 (centres undefined),-13.1% (inactive)
20,O=C(CCCCCN1C(=O)c2cccc3cccc(c23)C1=O)NCc1ccco1,-8.72% (inactive)
21,O=c1ccn(Cc2ccccc2Cl)cc1,1.62% (inactive)
22,Cc1cc(C)c(OCC(=O)N/N=C/c2ccco2)c(C)c1,568% (active)
23,Cc1ccc(CNC(=O)C2(C(F)(F)F)C/C(=C\Cc3ccccc3)CCCO2)o1 (centres undefined),17.2% (inactive)

row,SMILES,growth rescue
1,Cc1c(Br)cc(C(=O)N2CCCCCC2)c(C)c1C,15.2% (inactive)
2,Cc1cc(C)nc(SCc2nnc(SCC(=O)Nc3ncc(C)s3)n2Cc2ccco2)n1,-12% (inactive)
3,CC(C)C(NC(=O)c1c(F)cccc1F)C(=O)NNC(=O)c1ccccc1 (centres undefined),-1.01% (inactive)
4,N#CC1=C(N)Oc2[nH]c(=S)[nH]c(=O)c2C12C(=O)Nc1ccccc12 (centres undefined),-12% (inactive)
5,Cc1ccc2c(c1)N(CC(=O)NCC1CCCO1)C(=O)CO2 (centres undefined),346% (active)
6,Nc1c(N(CCCO)C(=O)C2CCCC2)c(=O)[nH]c(=O)n1Cc1ccccc1,103% (inactive)
7,COc1cccc2cc(C(=O)NCc3ccc(C)cc3)c(=N)oc12,-7.41% (inactive)
8,CCOC(=O)c1ccc(NC(=S)N2CCN(c3ccccn3)CC2)cc1,4.51% (inactive)
9,COC(=O)C1[C@H]2SC(C)(C)C(C(=O)OC)N2C(=O)N1Cc1nc2ccccc2s1 (some centres undefined),-13.8% (inactive)
10,CCCc1cc(=S)n2c([nH]c3ccccc32)c1C#N,490% (active)
11,Cc1ccccc1-c1nc(CS(=O)(=O)CC(=O)NC(C)c2ccccc2)c(C)o1 (centres undefined),5.04% (inactive)
12,COc1ccc(N2CCN(C(=O)COC(=O)c3cccc(S(=O)(=O)Nc4ccccc4OC)c3)CC2)cc1,-0.984% (inactive)
13,Cn1c(=O)c2ccccc2n(CC(=O)Nc2ccc3c(c2)OCCO3)c1=O,0.839% (inactive)
14,CCOC(=O)C1CCN(C(=O)c2cccc(S(=O)(=O)N(CC)c3ccccc3)c2)CC1,-7.37% (inactive)
15,Cc1cccc(NC(=O)c2ccc3c(=O)n(CC4CCCO4)c(=S)[nH]c3c2)c1 (centres undefined),-20.5% (inactive)
16,CC(C)CCNc1nc(N2CCCC2)c2c(c1C#N)CCN(C)C2,-30.6% (inactive)
17,COc1ccc(Cc2nnc(SCC(=O)N(c3ccccc3)C(C)C)n(N)c2=O)cc1,2.77% (inactive)
18,CCC1(CC)NC(=O)N(CC(=O)OCC(=O)NC(=O)c2ccccc2)C1=O,663% (active)
19,O=C(COC(=O)c1ccccc1O)NCc1ccco1,0.0433% (inactive)
20,CCOc1ccc(C(C(=O)NC2CCCC2)N(C(=O)c2snc(C(N)=O)c2N)C2CCCC2)cc1 (centres undefined),922% (active)
21,Cc1ccc(CC2CC(=O)N(c3ccc4c(c3)OCCO4)C2=O)cc1 (centres undefined),1800% (active)
22,FC(F)(F)c1cccc(NC(=S)Nc2cccc(Cl)c2)c1,2.73% (inactive)
23,COC(=O)c1scc(C)c1NC(=O)CSc1ccc(Cl)cc1,-2.32% (inactive)

row,SMILES,growth rescue
1,Cc1nn(CCOc2ccccc2)c(=O)n1-c1ccccc1F,1160% (active)
2,CC(=C/c1ccccc1)/C=N/NC(=O)c1cc(C)oc1C,2.01% (inactive)
3,COC(=O)c1ccc(COc2cc([N+](=O)[O-])cc3cccnc23)cc1,-14.7% (inactive)
4,Cc1cccc2c1N(CCOc1ccccc1)C(=O)C2=O,-12.8% (inactive)
5,COc1ccccc1CNC(=O)[C@@H]1CCCN1C(=O)[C@@H]1Cc2ccccc2CN1C(=O)OC(C)(C)C,-1.52% (inactive)
6,Cc1cccc(C)c1NC(=O)C(c1ccccc1)N1CC(=O)Nc2ccccc21 (centres undefined),8.11% (inactive)
7,Cn1c(=O)c2c(ncn2CCc2ccccc2)n(C)c1=O,43.8% (inactive)
8,CCCN=C1NC(=O)C(CC(=O)NCCc2ccc(OC)c(OC)c2)S1 (centres undefined),536% (active)
9,CC(C)Cc1nc(Cl)c(C#N)c2c1CCC2,-9.85% (inactive)
10,COC(=O)c1cc2nc(-c3ccccc3)cc(C(F)(F)F)n2n1,295% (active)
11,O=C(O)CSC(NC(=O)c1cccnc1)(C(F)(F)F)C(F)(F)F,-13.2% (inactive)
12,O=C(c1cc(Cl)cc(Cl)c1)N1CCC(=O)N(C(COCc2ccccc2)Cc2ccccc2)CC1 (centres undefined),-7.87% (inactive)
13,COc1ccc(S(=O)(=O)N2CCOC2CNC(=O)C(=O)NCc2ccncc2)cc1C (centres undefined),392% (active)
14,CC(=O)Oc1ccccc1C1=NN(C(C)=O)C(c2ccccc2)C1 (centres undefined),-0.218% (inactive)
15,CC1(c2ccccc2)NC(=O)N(CC(=O)Nc2cc(Cl)ccc2N2CCOCC2)C1=O (centres undefined),268% (inactive)
16,O=S(=O)(c1ccc(SCc2ccc(Br)cc2)nc1)N1CCOCC1,0.526% (inactive)
17,COc1ccc(-c2[nH]nc3c2C(c2ccncc2)C(C#N)=C(N)O3)cc1 (centres undefined),577% (active)
18,COc1ccc(N(CC(=O)Nc2cc(OC)ccc2OC)S(=O)(=O)c2c(C)noc2C)cc1,0.112% (inactive)
19,O=C(CNS(=O)(=O)c1ccccc1)NCC(=O)OCc1ccccc1F,-4.19% (inactive)
20,O=C(Oc1ccccc1Cl)c1ccc(N2CCOCC2)c([N+](=O)[O-])c1,334% (active)
